Experimental data published in PubChem BioAssay (Tox21).
Unmarked numbers belong to inactive results. Results filed as inconclusive are left out. Entries that show only a call come without a potency. Activity calls are given as the source filed them. Unless noted, calls come from the whole dose curve.

Tests used:
[1] = Nuclear factor erythroid 2-related factor 2/antioxidant responsive element (Nrf2/ARE) small molecule agonists: qHTS cell viability counter screen in human keratinocytes (AID 1919968; active = well fitted curve in the direction sought with a large enough effect in the repeat runs; an effect the other way counts as inactive or inconclusive; note: nearly all actives have a fitted effect of over 55% in size)
Procedure, shortened: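 Cells of the KeratinoSens line were plated at 1,500 per well and left for 5 h before compound transfer from DMSO stocks. After a 23 h incubation (37 C, 5% CO2), CellTiter-Fluor was added. Signal was taken as fluorescence intensity 1 h later.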

[2] = Nuclear factor erythroid 2-related factor 2/antioxidant responsive element (Nrf2/ARE) small molecule agonists: luciferase reporter gene qHTS assay in human keratinocytes (AID 1919969); note: nearly all actives have a fitted effect of over 35% in size; note: potency is the fitted concentration of half-maximal effect
[3] = molecular target: Gonadotropin-releasing hormone receptor (Homo sapiens) (UniProt P30968); assay: Human gonadotropin-releasing hormone receptor (GnRHR) small molecule agonists, calcium flux assay in GnRHR-HEK293 cells (AID 1920063); note: nearly all actives have a fitted effect of over 35% in size
Sequence of Gonadotropin-releasing hormone receptor (Homo sapiens) (P30968 whole entry, looked up): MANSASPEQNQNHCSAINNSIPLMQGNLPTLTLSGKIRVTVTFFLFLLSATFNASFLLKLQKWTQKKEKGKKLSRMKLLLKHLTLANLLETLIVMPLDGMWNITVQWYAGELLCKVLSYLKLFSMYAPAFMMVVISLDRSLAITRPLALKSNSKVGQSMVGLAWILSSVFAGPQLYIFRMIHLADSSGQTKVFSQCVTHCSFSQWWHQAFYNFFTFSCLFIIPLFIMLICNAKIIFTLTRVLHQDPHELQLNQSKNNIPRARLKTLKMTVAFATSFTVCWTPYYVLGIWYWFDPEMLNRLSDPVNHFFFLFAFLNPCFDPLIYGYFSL
Procedure, shortened: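 Compounds dissolved in DMSO are pin-transferred onto dye-loaded GnRHR-HEK293 cells, which were seeded 18 h before at 37 C/5% CO2. Calcium signal is read as fluorescence intensity at 1 s intervals for 3 min.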

[4] = molecular target: KiSS-1 receptor (Homo sapiens) (UniProt Q969F8); assay: Human kisspeptin (KISS1R) small molecule agonists, calcium flux assay in KISS1R-HEK293 cells (AID 1920064; active = well fitted curve in the direction sought with a large enough effect in the repeat runs; an effect the other way counts as inactive or inconclusive)
Sequence of KiSS-1 receptor (Homo sapiens) (Q969F8 whole entry, looked up): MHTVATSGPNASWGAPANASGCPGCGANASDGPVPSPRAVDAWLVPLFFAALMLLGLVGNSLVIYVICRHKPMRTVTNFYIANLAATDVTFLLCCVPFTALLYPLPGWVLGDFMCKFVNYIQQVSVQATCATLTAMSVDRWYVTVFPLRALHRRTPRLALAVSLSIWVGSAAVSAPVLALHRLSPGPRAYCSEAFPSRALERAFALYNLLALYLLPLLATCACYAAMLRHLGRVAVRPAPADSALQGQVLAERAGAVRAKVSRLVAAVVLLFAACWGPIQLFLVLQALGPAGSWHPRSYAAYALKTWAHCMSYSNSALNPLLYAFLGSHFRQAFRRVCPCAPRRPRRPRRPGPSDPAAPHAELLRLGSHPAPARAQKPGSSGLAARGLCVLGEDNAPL
Procedure, shortened: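 Cell line: HEK293, stable human KISS1R. Dye loading 1 h at 37 C after 18 h culture. Read: kinetic fluorescence, 480/540 nm, 3 min at 1 s intervals.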

[5] = G protein-coupled receptor (GPCR) small molecule agonists, calcium flux assay: HEK293 wild type cell line counter screen (AID 1920065)
Procedure, shortened: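 Tox21 10K compounds, 15 concentrations each in triplicate, pin-transferred in DMSO onto dye-loaded cells; kinetic read at 480/540 nm for 3 min, 1 s intervals.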

[6] = p53 small molecule agonists, cell-based qHTS assay with human liver microsomes (AID 1963577);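 note: p53 response element beta-lactamase reporter cells with liver microsomes plus NADPH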
Procedure, shortened: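 Metabolically competent format: test substances, human liver microsomes and NADPH (both 0.5 mg/mL final) incubated with p53RE-bla cells 16 h at 37 C. Beta-lactamase reporter signal then quantified by fluorescence.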

[7] = p53 small molecule agonists, cell-based qHTS assay with rat liver microsomes (AID 1963578)
Procedure, shortened: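 Each plate received p53RE-bla cells, then compound, then rat liver microsomes and NADPH (both 0.5 mg/mL final). Plates were held 16 h at 37 C, and beta-lactamase activity was detected with LiveBLAzer over 2 h.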

[8] = p53 small molecule agonists, cell-based qHTS assay with human liver microsomes: qHTS cell viability counter screen (AID 1963579); note: nearly all actives have a fitted effect of over 45% in size
Procedure, shortened: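 Tox21 library compounds, delivered from DMSO stocks, were tested on p53RE-bla cells together with 0.5 mg/mL human liver microsomes and 0.5 mg/mL NADPH (final) over 16 h at 37 C; CellTiter-Glo luminescence served as the cytotoxicity measure.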

[9] = p53 small molecule agonists, cell-based qHTS assay with rat liver microsomes: qHTS cell viability counter screen (AID 1963580); note: nearly all actives have a fitted effect of over 45% in size
Procedure, shortened: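 Cytotoxicity counter screen: intracellular ATP read by CellTiter-Glo luminescence in the p53 reporter wells. HCT-116 p53RE-bla cells were treated for 16 h at 37 C alongside rat liver microsomes and NADPH, each 0.5 mg/mL final.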

[10] = p53 small molecule agonists, cell-based qHTS assay (AID 1963582; active = well fitted activation curve with a large enough effect in the signal ratio in the repeat runs, not every such curve was filed as active; the % refers to the signal ratio)
Procedure, shortened: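 16 h compound exposure (37 C) of p53 response element–bla cells, preceded by 5 h recovery at 37 C/5% CO2; read-out via LiveBLAzer B/G FRET substrate, 2 h RT, fluorescence intensity.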

[11] = molecular target: 5-hydroxytryptamine receptor 2A (Homo sapiens) (UniProt P28223); assay: 5-hydroxytryptamine receptor 2A (HTR2A) small molecule antagonists, cell-based qHTS assay (AID 1963586); note: nearly all actives have a fitted effect of over 45% in size; note: potency is the fitted concentration of half-maximal effect
Sequence of 5-hydroxytryptamine receptor 2A (Homo sapiens) (P28223 whole entry, looked up): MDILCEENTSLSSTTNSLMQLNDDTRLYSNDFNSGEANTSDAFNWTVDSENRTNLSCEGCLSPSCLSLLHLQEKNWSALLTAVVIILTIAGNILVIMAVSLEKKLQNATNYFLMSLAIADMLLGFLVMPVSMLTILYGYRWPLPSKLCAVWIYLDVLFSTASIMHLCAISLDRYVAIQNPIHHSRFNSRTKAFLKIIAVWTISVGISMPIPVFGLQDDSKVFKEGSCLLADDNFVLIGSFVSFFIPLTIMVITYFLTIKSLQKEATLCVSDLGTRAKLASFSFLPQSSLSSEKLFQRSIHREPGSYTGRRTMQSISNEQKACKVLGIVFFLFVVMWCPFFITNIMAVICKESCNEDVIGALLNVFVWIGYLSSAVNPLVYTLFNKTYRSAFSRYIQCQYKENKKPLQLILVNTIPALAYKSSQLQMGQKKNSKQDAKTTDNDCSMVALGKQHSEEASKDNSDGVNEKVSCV
Procedure, shortened: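 CHO cells stably expressing human HTR2A were plated for 18 h at 37 C, then loaded with calcium dye for 1 h. Compounds were preincubated 5 min at room temperature before DOI (4 nM solution) was added. Kinetic fluorescence was read for 3 min.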

[12] = molecular target: 5-hydroxytryptamine receptor 2A (Homo sapiens) (UniProt P28223); assay: 5-hydroxytryptamine receptor 2A (HTR2A) small molecule agonists, cell-based qHTS assay (AID 1963587); note: nearly all actives have a fitted effect of over 30% in size; note: potency is the fitted concentration of half-maximal effect
Procedure, shortened: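 Kinetic calcium-flux fluorescence (2 min, 1 sec intervals) after compound addition in agonist mode. HTR2A-CHO cells were cultured 18 h, then dye-loaded 1 h at 37 C.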

[13] = molecular target: Muscarinic acetylcholine receptor M1 (Homo sapiens) (UniProt P11229); assay: Cholinergic receptor muscarinic 1 (CHRM1) small molecule antagonists, cell-based qHTS assay (AID 1963588); note: nearly all actives have a fitted effect of over 40% in size; note: potency is the fitted concentration of half-maximal effect
Sequence of Muscarinic acetylcholine receptor M1 (Homo sapiens) (P11229 whole entry, looked up): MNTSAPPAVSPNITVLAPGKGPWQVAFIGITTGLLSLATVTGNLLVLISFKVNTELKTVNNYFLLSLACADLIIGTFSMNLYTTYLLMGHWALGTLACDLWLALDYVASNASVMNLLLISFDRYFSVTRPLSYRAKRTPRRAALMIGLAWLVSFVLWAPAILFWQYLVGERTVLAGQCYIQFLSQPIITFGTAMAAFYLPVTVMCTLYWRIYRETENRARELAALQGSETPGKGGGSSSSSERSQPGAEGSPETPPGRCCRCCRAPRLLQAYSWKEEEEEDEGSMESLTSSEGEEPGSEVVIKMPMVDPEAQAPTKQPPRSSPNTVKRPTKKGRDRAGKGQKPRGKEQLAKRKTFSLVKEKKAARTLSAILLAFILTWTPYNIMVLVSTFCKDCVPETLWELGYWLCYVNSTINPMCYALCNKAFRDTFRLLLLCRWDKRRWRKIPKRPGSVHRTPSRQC
Procedure, shortened: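 Compounds were tested at 15 concentrations in three independent runs. Dye-loaded CHRM1-CHO cells were exposed 5 min at room temperature before stimulation by acetylcholine added at 50nM. Intracellular calcium was read kinetically on FDSS for 3 min.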

[14] = molecular target: Muscarinic acetylcholine receptor M1 (Homo sapiens) (UniProt P11229); assay: Cholinergic receptor muscarinic 1 (CHRM1) small molecule agonists, cell-based qHTS assay (AID 1963589); note: nearly all actives have a fitted effect of over 35% in size
Procedure, shortened: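 Homogeneous fluorescence calcium flux, agonist mode. Human M1-expressing CHO cells; compound dosed at 15 concentrations, three independent runs; signal sampled every 1 sec.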

[15] = cAMP Responsive Elements (CRE) small molecule agonists, cell-based qHTS assay (AID 1963590)
Procedure, shortened: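 HEK 293T cells stably bearing CRE-bla were plated at 2,000 cells per well and rested 18 h. Compounds, positive controls or DMSO were added for 3 h at 37 C. LiveBLAzer B/G substrate was then loaded for 2 h at room temperature.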

[16] = molecular target: Beta-2 adrenergic receptor (Homo sapiens) (UniProt P07550); assay: Adrenergic beta2 receptor (ADRB2) small molecule antagonists, cell-based qHTS assay (AID 1963592); note: series mostly up to about 92 µM; nearly all actives have a fitted effect of over 50% in size
Sequence of Beta-2 adrenergic receptor (Homo sapiens) (P07550 whole entry, looked up): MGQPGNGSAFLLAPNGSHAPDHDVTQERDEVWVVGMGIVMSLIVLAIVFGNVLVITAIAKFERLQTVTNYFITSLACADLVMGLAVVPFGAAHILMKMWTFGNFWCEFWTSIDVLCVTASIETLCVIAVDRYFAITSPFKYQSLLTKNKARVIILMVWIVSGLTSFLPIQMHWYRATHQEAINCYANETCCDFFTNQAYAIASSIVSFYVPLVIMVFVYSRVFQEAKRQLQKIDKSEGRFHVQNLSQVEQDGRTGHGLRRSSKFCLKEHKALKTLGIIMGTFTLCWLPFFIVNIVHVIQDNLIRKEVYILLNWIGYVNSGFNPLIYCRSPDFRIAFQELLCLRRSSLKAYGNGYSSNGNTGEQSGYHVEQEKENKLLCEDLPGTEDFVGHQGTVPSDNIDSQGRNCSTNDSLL
Procedure, shortened: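 Assay format: CHO-ADRB2 cells, 18-20hr seeding at 37C/5% CO2, then compound plus 1nM isoproterenol agonist mix for 0.5hr RT. Homogeneous time-resolved fluorescence cAMP detection after 1hr, expressed as 665/615 nm ratio.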

[17] = molecular target: Beta-2 adrenergic receptor (Homo sapiens) (UniProt P07550); assay: Adrenergic beta2 receptor (ADRB2) small molecule agonists, cell-based qHTS assay (AID 1963593);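 note: CHO cells stably overexpressing human ADRB2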
Procedure, shortened: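 CHO cells stably over-expressing ADRB2 were plated overnight at 37C, then dosed with compounds plus a stimulation mix containing 100uM IBMX and 25uM Ro-20-1724 for 0.5hr at room temperature. cAMP was measured by HTRF competition, 1hr.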

[18] = molecular target: D(2) dopamine receptor (Homo sapiens) (UniProt P14416); assay: Dopamine D2 receptor (DRD2) small molecule agonists, cell-based qHTS assay (AID 1963594); note: nearly all actives have a fitted effect of over 35% in size
Sequence of D(2) dopamine receptor (Homo sapiens) (P14416 whole entry, looked up): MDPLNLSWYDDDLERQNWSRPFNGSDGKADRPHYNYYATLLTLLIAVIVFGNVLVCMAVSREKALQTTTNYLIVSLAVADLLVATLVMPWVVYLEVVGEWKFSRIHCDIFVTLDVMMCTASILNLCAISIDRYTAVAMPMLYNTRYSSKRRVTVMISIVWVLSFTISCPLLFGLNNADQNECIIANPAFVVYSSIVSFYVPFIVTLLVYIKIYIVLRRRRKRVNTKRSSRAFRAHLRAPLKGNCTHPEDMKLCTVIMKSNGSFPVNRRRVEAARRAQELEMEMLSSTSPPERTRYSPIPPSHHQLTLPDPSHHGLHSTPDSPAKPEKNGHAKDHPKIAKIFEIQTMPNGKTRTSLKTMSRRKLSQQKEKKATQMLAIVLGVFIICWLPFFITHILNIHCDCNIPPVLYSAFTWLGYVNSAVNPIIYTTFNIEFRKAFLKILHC
Procedure, shortened: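 cAMP accumulation in DRD2-HEK293 cells measured by HTRF after 1 h detection; compounds added 10 min before NKH477 (200nM […]) forskolin-analogue stimulation, 30 min at room temperature, with Ro20-1724 present at 0.1 mM final.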

[19] = cAMP Responsive Elements (CRE) small molecule antagonists, cell-based qHTS assay (AID 1963591; active = well fitted inhibition curve with a large enough effect in the signal ratio in the repeat runs, not every such curve was filed as active; the % refers to the signal ratio)
Procedure, shortened: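 First, CRE-bla HEK293T cells settled 18 h at 37 C. Next, compound and 0.25 uM final NKH477 were applied for 3 h. Last, LiveBLAzer B/G substrate was loaded for 2 h at room temperature.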

[20] = molecular target: D(2) dopamine receptor (Homo sapiens) (UniProt P14416); assay: Dopamine D2 receptor (DRD2) small molecule antagonists, cell-based qHTS assay (AID 1963595; active = well fitted inhibition curve with a large enough effect in the signal ratio in the repeat runs, with a control signal flat; the % refers to the signal ratio; note: potency is the fitted concentration of half-maximal effect)
Procedure, shortened: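 HEK293 cells stably expressing DRD2 were preincubated with 0.1 mM Ro20-1724, then with compound for 10 min at room temperature. Cells were stimulated with 200 nM NKH477 plus 12 nM quinpirole for 30 min, and cAMP was read by HTRF.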

SMILES	Potency [1]	Potency [2]	Potency [3]	outcome [4]	outcome [5]	Potency [6]	Potency [7]	Potency [8]	Potency [9]	Potency [10]	Potency [11]	Potency [12]	Potency [13]	Potency [14]	Potency [15]	Potency [16]	Potency [17]	Potency [18]	Potency [19]	Potency [20]
O=C(CCN1CCC(c2ccccc2)C1)c1ccc2c(c1)OCCO2 (stereo not given)	inactive	inactive	inactive	inactive	inactive	inactive	inactive	inactive	inactive	inactive	inactive	inactive	inactive	inactive	inactive	inactive	inactive	inactive	–	–
CC(C)(O)CCC(C)(C)O	inactive	inactive	inactive	inactive	inactive	inactive	inactive	inactive	inactive	inactive	inactive	inactive	inactive	inactive	inactive	inactive	–	inactive	inactive	inactive
CCN(CC)CCSC(=O)C(c1ccccc1)c1ccccc1	inactive	33500 nM (active)	inactive	inactive	inactive	inactive	inactive	inactive	inactive	inactive	1450 nM (active)	3380 nM (active)	10.3 nM (active)	–	inactive	inactive	–	inactive	–	–
CNC(=O)c1ccccc1	inactive	inactive	inactive	inactive	inactive	inactive	inactive	inactive	inactive	inactive	inactive	inactive	inactive	inactive	–	inactive	–	inactive	–	–
COC(=O)C1=C(C)NC(C)=C(C(=O)OC(C)(C)CN(C)CCC(c2ccccc2)c2ccccc2)C1c1cccc([N+](=O)[O-])c1 (stereo not given)	inactive	inactive	inactive	inactive	inactive	inactive	inactive	inactive	inactive	inactive	inactive	inactive	6500 nM (active)	inactive	–	inactive	–	inactive	inactive	inactive
CC12CCC(CC1=O)C2(C)C (stereo not given)	inactive	inactive	inactive	inactive	inactive	inactive	inactive	inactive	inactive	inactive	–	–	–	–	inactive	inactive	–	–	inactive	inactive
CN1CCC(=C2c3ccccc3CCc3sccc32)CC1	inactive	inactive	inactive	inactive	inactive	inactive	inactive	inactive	inactive	inactive	11.6 nM (active)	–	14.5 nM (active)	inactive	inactive	–	–	inactive	–	11900 nM (active)
CC(=O)CC(=O)Nc1ccc(C)cc1C	inactive	inactive	inactive	inactive	inactive	inactive	inactive	inactive	inactive	inactive	inactive	inactive	–	inactive	inactive	inactive	inactive	inactive	–	inactive
